Screens deposited in PubChem by National Center for Advancing Translational Sciences (NCATS).
hNpr1 antagonist = human Npr1 receptor antagonism; P16066; HEK293 hNpr1 GloSensor cGMP, ANP-stimulated luminescence; Potency, µM (highest dose often 46.3 µM), usual class: inhibitors; 76,000 compounds, 1.6% hits; AID 1347048; calls by dose curve; also: nearly all actives have a fitted effect of over 60% in size
Target sequence (P16066 whole entry, looked up): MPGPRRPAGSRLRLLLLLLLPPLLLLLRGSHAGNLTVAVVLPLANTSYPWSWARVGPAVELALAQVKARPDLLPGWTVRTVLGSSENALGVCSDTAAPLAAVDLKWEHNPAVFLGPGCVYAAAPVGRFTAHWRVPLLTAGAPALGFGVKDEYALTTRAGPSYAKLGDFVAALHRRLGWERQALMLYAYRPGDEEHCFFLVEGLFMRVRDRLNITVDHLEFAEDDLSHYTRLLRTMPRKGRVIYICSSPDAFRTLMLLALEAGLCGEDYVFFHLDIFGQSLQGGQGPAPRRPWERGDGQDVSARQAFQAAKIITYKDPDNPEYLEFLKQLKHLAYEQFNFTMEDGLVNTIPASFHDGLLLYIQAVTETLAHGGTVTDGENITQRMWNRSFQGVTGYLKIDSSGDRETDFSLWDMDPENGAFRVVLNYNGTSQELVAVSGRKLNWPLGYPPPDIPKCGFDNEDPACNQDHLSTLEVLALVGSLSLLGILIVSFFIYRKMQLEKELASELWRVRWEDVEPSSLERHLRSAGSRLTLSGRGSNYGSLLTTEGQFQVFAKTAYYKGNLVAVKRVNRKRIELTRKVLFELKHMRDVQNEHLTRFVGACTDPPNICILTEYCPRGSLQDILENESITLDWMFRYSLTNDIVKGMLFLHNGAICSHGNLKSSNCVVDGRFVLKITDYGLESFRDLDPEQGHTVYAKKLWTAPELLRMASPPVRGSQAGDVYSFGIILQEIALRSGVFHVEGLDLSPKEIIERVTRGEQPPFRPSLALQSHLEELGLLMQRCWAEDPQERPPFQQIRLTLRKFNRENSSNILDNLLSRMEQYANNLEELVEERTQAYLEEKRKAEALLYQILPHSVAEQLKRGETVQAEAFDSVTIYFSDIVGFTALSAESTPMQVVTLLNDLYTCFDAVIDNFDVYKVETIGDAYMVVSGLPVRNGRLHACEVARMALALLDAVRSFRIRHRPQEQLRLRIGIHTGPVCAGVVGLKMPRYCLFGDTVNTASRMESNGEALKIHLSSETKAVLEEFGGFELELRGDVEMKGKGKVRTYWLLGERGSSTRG
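HEK293 cells stably expressing human Npr1 and cGMP GloSensor pGS-40F, loaded 2 h with 2% GloSensor reagent, given compound 30 min at room temperature. Luminescence read before and 20 min after 0.1 nM hNppA.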
SNCA expr inhib = inhibitors of alpha-synuclein (SNCA) gene expression. HEK-293 SNCA-luciferase knock-in, luminescence, 24 h. Potency, µM (top dose mostly 57.2 µM), actives largely listed as inhibitors. 140,000 compounds, 0.17% hits. AID 1671194; also: nearly all actives have a fitted effect of over 45% in size
FLuc inh = blocks purified firefly luciferase enzyme activity. purified P. pyralis luciferase, luminescence, biochemical. P08659. Potency, µM (doses to about 115 µM), most hits filed as inhibitors. AID 1347043. 76,000 compounds, 2.5% hits; also: nearly all actives have a fitted effect of over 65% in size
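Luminescence read by CCD imager after adding enzyme (10nM final) to wells holding compound, titrated in qHTS. Substrates 10uM each D-luciferin and ATP; buffer 50mM Tris acetate pH 7.5, 10mM Mg acetate, Tween-20, BSA.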
HEK cytotox = HEK 293 cell cytotoxicity; 94,000 compounds, 6.6% hits; Potency, µM (series often up to 115 µM), most hits filed as inhibitors; HEK 293 viability, ATP luminescence (CellTiter-Glo), 48-72 h; also: nearly all actives have a fitted effect of over 60% in size
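Viability of HEK 293 cells, plated at 250 cells/well, was judged by cellular ATP after compound treatment for 48 or 72 hr. Luminescence was imaged 10 min after CellTiter-Glo addition at room temperature.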
3T3 cytotox = kills NIH 3T3 cells | NIH 3T3 viability, CellTiter-Glo ATP luminescence, 48-72 h | Potency, µM (top dose mostly 96.7 µM), most hits filed as inhibitors | 94,000 compounds, 4.3% hits | AID 1345082; also: nearly all actives have a fitted effect of over 55% in size
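Cytotoxicity was measured by CellTiter-Glo ATP luminescence after 48 or 72 h compound exposure at 37 °C. Mouse NIH 3T3 fibroblasts were seeded at 400 cells/well and dosed by 23 nL pin transfer.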
SNCA viab count = cell viability loss counter-screen | HEK-293-SNCA-luc viability, GF-AFC fluorescence, 24 h | Potency, µM (series often up to 57.1 µM), most hits filed as cytotoxic | 150,000 compounds, 0.12% hits; also: nearly all actives have a fitted effect of over 30% in size
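HEK-293-SNCA-luc cells (1500/well) plated 24 h, then exposed 24 h to a dilution series; GF-AFC added 30 min at 37C, fluorescence 405/540 nm; normalised to medium-only and DMSO wells, Hill fit.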
NPR1 antag cnf = confirmation of human Npr1 natriuretic peptide receptor antagonists; Potency, µM (doses to about 57.6 µM), hits mostly inhibitors; shares compounds with hNpr1 antagonist; 1,400 compounds, 76% hits; HEK293 hNpr1 cGMP GloSensor luminescence, ANP-stimulated; calls by dose curve; also: nearly all actives have a fitted effect of over 70% in size
NPR2 antag = hNpr2 antagonism, selectivity versus Npr1 | shares compounds with hNpr1 antagonist | HEK293 hNpr2 GloSensor cGMP luminescence, CNP-stimulated | Potency, µM (doses to about 57.6 µM), actives largely listed as inhibitors | 1,400 compounds, 67% hits | AID 1347046; calls by dose curve; also: nearly all actives have a fitted effect of over 70% in size
FLuc counter = counter-screen for Npr1 antagonists: firefly luciferase inhibitors | shares compounds with hNpr1 antagonist | purified FLuc enzyme, luminescence, Km substrate | Potency, µM (highest dose often 57.6 µM), actives largely listed as inhibitors | 1,400 compounds, 0.7% hits
GloSensor ctrl = control cell line activity, Npr1 antagonist counter-screen | shares compounds with hNpr1 antagonist | HEK293 GloSensor cGMP, SNP-stimulated, luminescence | Potency, µM (highest dose often 57.6 µM), most hits filed as inhibitors | 1,400 compounds, 69% hits; calls by dose curve; also: nearly all actives have a fitted effect of over 70% in size
Of the large screens only hits and unclear results are named; the others gave an inactive call (follow-up assays come after a bar, where shown). In the library only some 7.4% were active in any assay of this set; here they are far more common. Unless noted, calls follow the shape of the dose curve; as a rule, active = well fitted curve in the direction sought with a large enough effect; inconclusive = small, poorly fitted or top-dose-only effect, or another doubt; inactive = no such curve, though single readings can be large; an effect the other way counts as inactive or inconclusive.

Cc1cccc(NC(=O)C2CCN(C(=O)c3ncn4c3COC(c3ccc(F)cc3)C4)CC2)c1C (stereo not given)	FLuc inh inconclusive
O=C(Cc1ccc(Br)cc1)NCc1nnc2ccc(-c3ccccc3)nn12	none
COCCOCc1nc(C2CCCCN2C(=O)Nc2ccc(OC)c(F)c2)no1 (stereo not given)	none
COc1ccc(CC(=O)NC2CCCN(c3cc(-c4ccc(F)cc4)[nH]n3)C2)cc1 (stereo not given)	none
CCCc1ccc2oc(C(=O)N(CC)Cc3ccncc3)c(C)c2c1	hNpr1 antagonist 12.6µM, HEK cytotox 25.1µM, 3T3 cytotox inconclusive | NPR1 antag cnf 19.3µM | NPR2 antag 19.3µM | FLuc counter inactive | GloSensor ctrl 17.2µM
COc1ccccc1Nc1ncc2c(n1)CN(C(=O)c1cccc(N(C)C)c1)CCN2	hNpr1 antagonist 22µM, HEK cytotox 79µM | NPR1 antag cnf 31µM | NPR2 antag 35µM | FLuc counter inactive | GloSensor ctrl 25µM
Cn1cc(-c2cnc3[nH]cc(CC(=O)NCc4ccncc4)c3c2)cn1	3T3 cytotox inconclusive
COCc1nc2nc(-c3ccccc3)c(-c3ccc(O)c(F)c3)cc2n1C	FLuc inh inconclusive, HEK cytotox inconclusive, 3T3 cytotox inconclusive
Cc1nc(N2CCC(C(=O)NC3CCc4ccccc43)CC2)cc(C(F)(F)F)n1 (stereo not given)	hNpr1 antagonist inconclusive, HEK cytotox inconclusive, 3T3 cytotox inconclusive | NPR1 antag cnf 21.7µM | NPR2 antag 19.3µM | FLuc counter inactive | GloSensor ctrl 17.2µM
CC(C)c1ccc(N2C(=O)[C@@H]3C[C@@H](NC(=O)C4CCN(c5nccc(C(F)(F)F)n5)CC4)CCN3C2=O)cc1	hNpr1 antagonist inconclusive, HEK cytotox inconclusive, 3T3 cytotox inconclusive | NPR1 antag cnf inconclusive | NPR2 antag inconclusive | FLuc counter inactive | GloSensor ctrl inconclusive
Cc1nc(-c2ccc(C)c(N3CCN(C(=O)Nc4ccccc4C(F)(F)F)CC3)c2)no1	none (no result: hNpr1 antagonist, FLuc inh, HEK cytotox, 3T3 cytotox)
CC(C)(C)C(=O)N1CCCC1C(=O)N1CCC(c2nc3ccncc3[nH]2)CC1 (stereo not given)	none (no result: hNpr1 antagonist, FLuc inh)
COc1ccc(CNC[C@H]2O[C@H](Cc3cc(CN4CCOCC4)on3)CC[C@@H]2O)cc1	none
COc1ccc(C2(C(=O)N3CCCCCC3c3nc(C4CC4)no3)CC2)cc1 (stereo not given)	HEK cytotox inconclusive, 3T3 cytotox inconclusive
COc1ccc(C2Cn3nnc(C(=O)N4CCN(C(=O)c5ccc(F)cc5Cl)CC4)c3CO2)cc1 (stereo not given)	hNpr1 antagonist 11µM, SNCA expr inhib inconclusive, HEK cytotox inconclusive | NPR1 antag cnf 22µM | NPR2 antag 22µM | FLuc counter inactive | GloSensor ctrl 19µM
CC(C)(C)OC(=O)N1CCC(c2c(C(=O)N3CCN(c4ccccc4F)CC3)cnn2C(C)(C)C)CC1	none (no result: hNpr1 antagonist, FLuc inh, HEK cytotox, 3T3 cytotox)
COCC(=O)N[C@H]1[C@H](O)[C@H](O)C[C@@H]1c1ccccc1C	none
CC(C)c1noc(-c2cccn3c(CNC(=O)c4ccc(F)c(F)c4)nnc23)n1	none
O=C(c1ccc(OC(F)(F)F)cc1)N1CCN(c2cc(-c3ccc(Cl)cc3)[nH]n2)CC1	hNpr1 antagonist 11µM, HEK cytotox 32µM, 3T3 cytotox 18µM | NPR1 antag cnf 19µM | NPR2 antag 22µM | FLuc counter inactive | GloSensor ctrl 19µM
